Records with an inconclusive call do not appear. Values without a mark were called inactive. Calls come from the whole dose curve; as a rule, active = well fitted cell-killing curve with a large enough effect in the repeat runs; inconclusive = weak or mixed curves, or effect the other way; inactive = no such curve, though single readings can be large or run the other way.
test: qHTS assay to identify small molecule agonists of the farnesoid-X-receptor (FXR) signaling pathway - cell viability counter screen (AID 743218); conditions: FXR-bla HEK293T viability, CellTiter-Glo luminescence, 16 h; series mostly up to 62.6 µM; viability change, negative = cytotoxic: at the top concentration; note: nearly all actives have a fitted effect of over 45% in size
How it was run: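 Readout: CellTiter-Glo luminescence, 30 min RT, multiplexed after the FXR-bla FRET reading. HEK 293T FXR-UAS-bla cells received compound 5 h post-plating and were incubated 16 h at 37 C.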
% is set by controls: 0 for no effect and ±100 for the full control effect.

| Structure (SMILES) | viability change, negative = cytotoxic |
| --- | --- |
| O=C(Oc1ccc(Br)cc1)N1CCN2CCC1CC2 | -22.7% |
| CC(C)[N+](=O)[O-] | 10.8% |
| C=C(C)CN(CC)c1c([N+](=O)[O-])cc(C(F)(F)F)cc1[N+](=O)[O-] | 16.6% |
| NC(=O)c1cc([N+](=O)[O-])cc([N+](=O)[O-])c1 | 14.7% |
| CCCCc1c(C)nc(NCC)[nH]c1=O | 34.8% |
| CCc1cc2c(s1)-n1c(C)nnc1CN=C2c1ccccc1Cl | 4.83% |
| CCOP(=S)(OCC)SCSP(=S)(OCC)OCC | 8.55% |
| Nc1cc2c3c(c1)C(c1ccccc1)=N[C@@H](NC(=O)c1cccnc1)C(=O)N3CC2 | -11.1% |
| CCOc1nc(C(Cl)(Cl)Cl)ns1 | -4.12% |
| C[C@H]1CCC[C@H](O)CCCCCc2cc(O)cc(O)c2C(=O)O1 | 7.65% [at 81.1 µM] |
| CCCSC(=O)N(CCC)CCC | 12.3% |
| CCCCN(CCCCO)N=O | 2.33% |
| N#CCNCC#N | 3.39% |
| Cc1coc2c1CCC(C)C2 (stereo not given) | 8.07% [at 81.1 µM] |
| CCOC(=O)NC(=S)Nc1ccccc1NC(=S)NC(=O)OCC | -18.5% |
